# ChEMBL document CHEMBL3988442, “University of Dundee, Small-Polar-MMV Screening Library” (2021)
# For some assays here: Entries with a potency or affinity are not part of this list.
# Columns and labels:
# Design in all cases: scale not given: direction of the effect not stated beside the values
# [1] = molecular target: Protein translocase subunit SecA (Escherichia coli (strain K12)) (UniProt P10408); experiment: Assay to Identify E. coli SecA ATPase Inhibitors; assay type: functional; conditions: 30 µM
# Protein translocase subunit SecA (Escherichia coli (strain K12)), sequence (P10408 whole entry): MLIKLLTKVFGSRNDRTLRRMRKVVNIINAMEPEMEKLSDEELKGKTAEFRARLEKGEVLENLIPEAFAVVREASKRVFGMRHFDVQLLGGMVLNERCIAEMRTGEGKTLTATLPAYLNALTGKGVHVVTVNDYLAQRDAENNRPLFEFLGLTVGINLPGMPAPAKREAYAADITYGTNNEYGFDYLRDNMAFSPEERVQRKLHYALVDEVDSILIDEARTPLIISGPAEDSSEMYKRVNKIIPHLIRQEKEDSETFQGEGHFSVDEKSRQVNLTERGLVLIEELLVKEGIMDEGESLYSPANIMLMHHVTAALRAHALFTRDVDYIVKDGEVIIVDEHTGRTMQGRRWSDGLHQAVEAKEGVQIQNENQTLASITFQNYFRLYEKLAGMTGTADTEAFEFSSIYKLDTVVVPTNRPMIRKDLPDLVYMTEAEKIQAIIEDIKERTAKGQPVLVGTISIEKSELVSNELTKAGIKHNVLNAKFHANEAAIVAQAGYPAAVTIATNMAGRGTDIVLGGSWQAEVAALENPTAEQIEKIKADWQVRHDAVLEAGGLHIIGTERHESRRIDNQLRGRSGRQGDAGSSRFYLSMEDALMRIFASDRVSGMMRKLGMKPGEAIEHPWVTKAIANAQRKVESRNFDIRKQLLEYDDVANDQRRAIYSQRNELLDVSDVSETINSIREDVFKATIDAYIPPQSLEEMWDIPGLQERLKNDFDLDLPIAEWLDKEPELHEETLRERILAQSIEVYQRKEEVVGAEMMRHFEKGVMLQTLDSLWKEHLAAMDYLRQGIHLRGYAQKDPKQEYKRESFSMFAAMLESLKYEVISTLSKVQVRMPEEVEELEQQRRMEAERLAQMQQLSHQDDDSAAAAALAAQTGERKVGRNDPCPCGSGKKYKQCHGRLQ
# [2] = molecular target: T1, Ubiquitin-activating enzyme e1, putative (Leishmania donovani (strain BPK282A1)) (UniProt E9BSI1); experiment: Leishmania donovani Ubiquitin Activating Enzyme (LdE1); assay type: functional; conditions: 30 µM
# T1 sequence (whole entry): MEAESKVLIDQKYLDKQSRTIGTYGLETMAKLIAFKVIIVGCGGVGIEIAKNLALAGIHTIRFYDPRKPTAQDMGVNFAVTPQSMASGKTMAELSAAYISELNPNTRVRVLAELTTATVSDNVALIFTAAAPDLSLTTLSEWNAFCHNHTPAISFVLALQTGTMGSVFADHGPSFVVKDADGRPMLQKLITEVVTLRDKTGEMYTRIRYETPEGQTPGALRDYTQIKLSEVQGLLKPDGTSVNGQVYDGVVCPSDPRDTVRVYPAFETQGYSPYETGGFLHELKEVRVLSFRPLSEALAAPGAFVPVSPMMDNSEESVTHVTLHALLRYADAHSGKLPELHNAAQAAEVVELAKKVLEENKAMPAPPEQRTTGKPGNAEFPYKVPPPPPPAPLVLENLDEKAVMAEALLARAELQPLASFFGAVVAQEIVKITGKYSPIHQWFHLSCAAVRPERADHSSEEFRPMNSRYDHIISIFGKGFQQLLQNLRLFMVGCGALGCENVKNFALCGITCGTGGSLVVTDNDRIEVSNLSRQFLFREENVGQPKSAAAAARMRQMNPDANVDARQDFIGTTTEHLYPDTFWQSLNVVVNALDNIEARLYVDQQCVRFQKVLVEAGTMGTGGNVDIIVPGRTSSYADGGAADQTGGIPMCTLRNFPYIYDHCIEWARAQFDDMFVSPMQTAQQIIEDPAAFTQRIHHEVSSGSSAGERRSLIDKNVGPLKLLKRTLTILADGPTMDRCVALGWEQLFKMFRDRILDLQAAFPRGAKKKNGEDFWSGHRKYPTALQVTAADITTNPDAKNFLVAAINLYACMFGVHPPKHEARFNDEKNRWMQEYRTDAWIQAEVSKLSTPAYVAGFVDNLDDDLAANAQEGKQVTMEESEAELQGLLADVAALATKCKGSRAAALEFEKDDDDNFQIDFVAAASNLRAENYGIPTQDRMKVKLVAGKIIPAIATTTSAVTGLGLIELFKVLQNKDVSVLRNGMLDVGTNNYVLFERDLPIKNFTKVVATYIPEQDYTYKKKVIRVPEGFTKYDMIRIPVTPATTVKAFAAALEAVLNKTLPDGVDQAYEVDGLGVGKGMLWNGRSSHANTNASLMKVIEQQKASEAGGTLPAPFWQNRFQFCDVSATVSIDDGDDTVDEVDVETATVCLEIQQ
# [3] = molecular target: AMP-activated protein kinase, AMPK (Homo sapiens) (UniProt P54646+O43741+P54619+Q9UGJ0+Q9Y478+Q13131+Q9UGI9); experiment: AMP-dependent Kinase enzyme assay. An in vitro enzyme assay that detects ADP turnover that is directly proportional to AMPK activity. This uses naive AMPK that is activated during the assay with MK-8722; assay type: functional; conditions: 30 µM
# [4] = molecular target: Sialic acid-binding Ig-like lectin 9 (Homo sapiens) (UniProt Q9Y336); experiment: Hs-Siglec9 ALPHAscreen SOP 20170721; conditions: 10 µM
# Sialic acid-binding Ig-like lectin 9 (Homo sapiens), sequence (Q9Y336 whole entry): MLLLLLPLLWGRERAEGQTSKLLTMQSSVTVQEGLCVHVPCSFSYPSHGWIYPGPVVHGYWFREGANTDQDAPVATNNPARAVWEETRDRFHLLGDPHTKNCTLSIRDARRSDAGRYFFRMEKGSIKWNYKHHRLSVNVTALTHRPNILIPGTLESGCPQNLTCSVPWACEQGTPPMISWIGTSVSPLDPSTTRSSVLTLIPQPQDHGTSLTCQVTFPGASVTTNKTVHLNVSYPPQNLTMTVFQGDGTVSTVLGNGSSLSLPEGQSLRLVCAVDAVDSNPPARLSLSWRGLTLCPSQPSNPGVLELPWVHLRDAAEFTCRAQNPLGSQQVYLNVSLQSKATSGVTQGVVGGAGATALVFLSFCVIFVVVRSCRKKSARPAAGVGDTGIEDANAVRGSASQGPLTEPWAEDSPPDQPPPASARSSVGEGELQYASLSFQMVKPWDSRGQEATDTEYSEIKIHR
# Trypanosoma cruzi = experiment: Trypanosoma cruzi phosphomannomutase and mannose-1-phosphate guanylyltransferase assay; assay type: functional; conditions: 10 µM
# [5] = molecular target: T2, Arginase-2, mitochondrial (Homo sapiens) (UniProt P78540); experiment: in vitro enzyme assay to detect the production of urea directly proportional to the activity of Arginase II; assay type: functional; conditions: 33.3 µM; further: in the data most compounds retested in dose-response had high values
# T2 sequence (whole entry): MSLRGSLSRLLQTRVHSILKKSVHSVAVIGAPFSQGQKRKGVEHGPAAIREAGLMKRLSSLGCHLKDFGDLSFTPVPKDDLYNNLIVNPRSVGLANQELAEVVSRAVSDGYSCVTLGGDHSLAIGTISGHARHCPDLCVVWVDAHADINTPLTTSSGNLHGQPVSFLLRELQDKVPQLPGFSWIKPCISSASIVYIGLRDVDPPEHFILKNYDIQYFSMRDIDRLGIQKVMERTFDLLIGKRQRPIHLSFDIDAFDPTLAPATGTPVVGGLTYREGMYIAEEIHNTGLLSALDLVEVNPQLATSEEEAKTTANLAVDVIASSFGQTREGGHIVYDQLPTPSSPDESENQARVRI
# [6] = molecular target: T3, Proteasome subunit beta (Trypanosoma cruzi) (UniProt O96673); experiment: Trypanosoma cruzi proteasome chymotrypsin-like activity (TcProtChymo) assay.; further: in the data most compounds retested in dose-response had high values; assay type: functional; conditions: 9.37 µM
# T3 sequence (whole entry): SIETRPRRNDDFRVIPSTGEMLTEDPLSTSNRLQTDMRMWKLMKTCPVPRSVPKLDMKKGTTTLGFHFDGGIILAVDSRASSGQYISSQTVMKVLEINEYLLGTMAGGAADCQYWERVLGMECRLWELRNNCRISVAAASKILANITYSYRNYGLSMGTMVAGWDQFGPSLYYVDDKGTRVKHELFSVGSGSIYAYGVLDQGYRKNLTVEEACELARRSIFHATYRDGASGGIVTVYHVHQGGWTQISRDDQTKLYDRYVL
# Homo sapiens = organism: Homo sapiens; experiment: To identify inhibition of the IFN signalling (Jak-Stat) pathway via expression of an eGFP reporter gene under the control of an IFN-stimulated response element (ISRE) containing MxA promoter.; assay type: functional; conditions: 30 µM
# [7] = molecular target: T4, Tyrosyl-tRNA synthetase, putative (Trypanosoma cruzi (strain CL Brener)) (UniProt Q4DSP6); experiment: Trypanosoma cruzi tyrosyl tRNA synthetase (TcYRS) _High Tyrosine SOP; assay type: functional; conditions: 30 µM; further: in the data most compounds retested in dose-response had high values
# T4 sequence (whole entry): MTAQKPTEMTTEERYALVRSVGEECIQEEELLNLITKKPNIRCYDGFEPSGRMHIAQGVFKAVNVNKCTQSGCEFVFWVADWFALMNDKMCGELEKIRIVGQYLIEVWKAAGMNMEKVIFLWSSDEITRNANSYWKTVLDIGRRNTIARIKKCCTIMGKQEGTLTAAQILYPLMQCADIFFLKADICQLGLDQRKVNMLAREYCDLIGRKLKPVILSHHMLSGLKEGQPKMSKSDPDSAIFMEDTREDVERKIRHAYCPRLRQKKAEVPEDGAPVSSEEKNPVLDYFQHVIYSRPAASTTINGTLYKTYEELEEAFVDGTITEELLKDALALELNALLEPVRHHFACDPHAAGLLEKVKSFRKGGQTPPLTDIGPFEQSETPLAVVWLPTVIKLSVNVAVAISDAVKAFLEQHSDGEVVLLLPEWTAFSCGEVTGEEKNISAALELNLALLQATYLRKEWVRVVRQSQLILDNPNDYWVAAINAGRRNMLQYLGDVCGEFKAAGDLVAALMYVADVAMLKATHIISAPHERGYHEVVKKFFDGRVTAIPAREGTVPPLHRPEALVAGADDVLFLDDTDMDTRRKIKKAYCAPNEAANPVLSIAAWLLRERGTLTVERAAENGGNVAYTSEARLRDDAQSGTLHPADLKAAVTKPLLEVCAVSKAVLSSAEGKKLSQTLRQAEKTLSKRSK
# [8] = molecular target: T4, Tyrosyl-tRNA synthetase, putative (Trypanosoma cruzi (strain CL Brener)); experiment: Trypanosoma cruzi tyrosyl tRNA synthetase (TcYRS) SOP; assay type: functional; conditions: 30 µM
# [9] = molecular target: Chromo domain-containing protein 1 (Saccharomyces cerevisiae (strain ATCC 204508 / S288c) (Baker's yeast)) (UniProt P32657); experiment: ScCHD-1 Enzyme Inhibition Assay; assay type: functional; conditions: 30 µM; further: in the data most compounds retested in dose-response had high values
# Chromo domain-containing protein 1 (Saccharomyces cerevisiae (strain ATCC 204508 / S288c) (Baker's yeast)), sequence (P32657 whole entry, the tested form may be a part): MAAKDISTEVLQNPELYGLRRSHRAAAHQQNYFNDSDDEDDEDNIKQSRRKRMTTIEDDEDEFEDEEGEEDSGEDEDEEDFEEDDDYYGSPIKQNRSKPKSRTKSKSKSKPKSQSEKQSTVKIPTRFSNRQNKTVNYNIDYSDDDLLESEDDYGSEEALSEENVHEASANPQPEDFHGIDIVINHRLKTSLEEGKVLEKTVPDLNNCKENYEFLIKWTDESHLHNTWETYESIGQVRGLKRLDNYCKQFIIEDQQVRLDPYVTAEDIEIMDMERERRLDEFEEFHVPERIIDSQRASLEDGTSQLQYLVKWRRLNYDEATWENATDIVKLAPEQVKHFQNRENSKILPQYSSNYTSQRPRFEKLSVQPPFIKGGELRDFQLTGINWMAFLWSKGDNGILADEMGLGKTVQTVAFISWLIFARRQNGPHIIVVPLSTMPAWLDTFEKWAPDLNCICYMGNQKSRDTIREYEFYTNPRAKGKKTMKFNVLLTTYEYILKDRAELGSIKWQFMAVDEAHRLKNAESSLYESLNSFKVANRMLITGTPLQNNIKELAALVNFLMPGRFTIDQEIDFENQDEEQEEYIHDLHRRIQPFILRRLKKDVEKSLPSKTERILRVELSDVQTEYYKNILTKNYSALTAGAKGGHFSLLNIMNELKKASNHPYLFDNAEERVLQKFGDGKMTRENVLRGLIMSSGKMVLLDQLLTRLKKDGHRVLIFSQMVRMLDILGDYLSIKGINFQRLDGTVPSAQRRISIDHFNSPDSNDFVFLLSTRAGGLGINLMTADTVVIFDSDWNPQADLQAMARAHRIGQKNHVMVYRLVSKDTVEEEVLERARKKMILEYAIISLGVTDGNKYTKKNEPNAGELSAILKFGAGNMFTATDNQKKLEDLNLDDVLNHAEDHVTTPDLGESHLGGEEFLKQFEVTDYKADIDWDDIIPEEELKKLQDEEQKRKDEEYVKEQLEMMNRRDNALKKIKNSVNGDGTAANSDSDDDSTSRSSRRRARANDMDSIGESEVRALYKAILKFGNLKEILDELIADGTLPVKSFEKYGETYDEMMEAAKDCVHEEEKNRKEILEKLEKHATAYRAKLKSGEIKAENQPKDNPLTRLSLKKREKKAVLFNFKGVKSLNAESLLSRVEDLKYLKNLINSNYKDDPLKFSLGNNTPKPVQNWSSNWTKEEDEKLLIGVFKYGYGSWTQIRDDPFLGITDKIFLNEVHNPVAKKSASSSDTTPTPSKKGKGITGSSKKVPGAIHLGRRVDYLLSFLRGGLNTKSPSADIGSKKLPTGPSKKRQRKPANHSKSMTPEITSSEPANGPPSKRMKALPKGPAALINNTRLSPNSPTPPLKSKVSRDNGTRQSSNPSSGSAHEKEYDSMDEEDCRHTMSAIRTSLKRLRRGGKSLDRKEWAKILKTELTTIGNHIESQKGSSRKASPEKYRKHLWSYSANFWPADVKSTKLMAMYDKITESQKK
Structure (SMILES),Percent Effect [1],Percent Effect [2],Percent Effect [3],Percent Effect [4],Percent Effect (Trypanosoma cruzi),Percent Effect [5],Percent Effect [6],Percent Effect (Homo sapiens),Percent Effect [7],Percent Effect [8],Percent Effect [9]
Cc1nc(C)n(CC2CCCN(CCC(=O)N3CCCCC3)C2)n1 (configuration not stated),-1.52%,-2.6%,7.57%,-4.47%,-4.21%,5.26%,-0.566%,20.7%,0%,0%,4.58%
CCc1noc(C(C)N(C)CC(=O)Nc2c(C)cccc2C)n1 (configuration not stated),1.06%,11%,6.59%,4.7%,4.31%,16.8%,8.7%,-3.6%,4.3%,15%,-7.1%
COc1c(C)cnc(CN2CCC(C(=O)N(C)C)CC2)c1C,-5.69%,5.2%,0.364%,10.3%,2.81%,1.42%,9.46%,-0.558%,1.94%,7.32%,-6.93%
COCCN1C(=O)CC(N2CCN(c3ccc(F)cc3)CC2)C1=O (configuration not stated),0.82%,10.5%,2.05%,-7.33%,-0.0974%,-1.18%,10.3%,14.5%,-3.19%,5.2%,-4.78%
Cn1cnnc1C1CCCN(C(=O)NCCOc2ccccc2)C1 (configuration not stated),-3.04%,23.4%,1.73%,-22.3%,4.8%,-1.47%,15.9%,16.1%,5.71%,21.2%,-12%
CCNC(=O)c1ccc(N2CCCC(c3nccn3C(C)C)C2)nc1 (configuration not stated),-2.94%,8%,-3.44%,14.3%,5.16%,20.3%,11.2%,6.3%,3.83%,11.1%,-4.72%
CCc1nc(C2CCCN2C(=O)CCc2cccs2)no1 (configuration not stated),-3.51%,-2.7%,-4.68%,4.58%,-3.81%,1.29%,-4.49%,3.17%,-0.99%,-8.54%,-2.06%
Cc1ccoc1C(=O)N1CC[C@H]2O[C@@H](C)C[C@H]2C1,-5.4%,21.3%,-6.43%,2.33%,5.6%,-45.3%,9.06%,2.95%,8.33%,22.5%,-8.54%
O=C(NCc1nnc2n1CCCC2)N(Cc1ccccc1F)C1CC1,-2.88%,5.41%,-1.8%,0.0872%,-2.12%,-2.38%,12.8%,7.52%,0.529%,0%,-4.24%
CCn1nnc2c1C(COC)CN(Cc1cccs1)C2 (configuration not stated),-2.49%,5.41%,4.39%,6.4%,4.69%,1.67%,12.3%,-4.92%,4.95%,8.54%,-4.09%
O=C(CSC1=NS(=O)(=O)c2cc(F)ccc2N1)Nc1cccc(Cl)c1,-1.88%,-39%,1.02%,-0.207%,2.86%,-0.645%,21.1%,26.7%,-10.6%,-8.97%,-11.3%
CC(NCC1=Cc2cc(Cl)ccc2OC1)c1nnc2n1CCCC2 (configuration not stated),-3.07%,-2.7%,3.91%,2.75%,-0.195%,1.67%,9.38%,-10.3%,4.95%,1.22%,-3.29%
O=C(NCc1ccco1)C1CCCN1Cc1nc(-c2ccco2)no1 (configuration not stated),-0.649%,13.5%,0.501%,-7.57%,-4.18%,4.99%,7.9%,10.9%,7.92%,15.8%,-0.371%
COc1c(CNC2CCCOc3ccccc32)c(C)nn1C (configuration not stated),-6.71%,5.41%,-2.77%,4.94%,3.81%,3.23%,8.5%,-6.93%,6.45%,11.1%,-1.97%
CCC(NC(=O)C1CCN(S(=O)(=O)N(C)C)CC1)c1ccc(C)c(C)c1 (configuration not stated),0.26%,0%,0.886%,1.28%,-2.46%,19.3%,8.82%,-10.2%,-2.15%,1.24%,-0.385%
CC(C)OCCCNC(=O)CS(=O)(=O)Cc1ccc(Cl)c(Cl)c1,-6.75%,5.2%,9.19%,-7.16%,-5.8%,-1.78%,9.63%,33.8%,3.88%,12.2%,-5.85%
Cc1cccc(CS(=O)(=O)CC(=O)NCCCOC(C)C)c1,-4.74%,18.2%,-13.1%,5.88%,9.74%,3.92%,4.05%,23.9%,7.77%,24.4%,-10.7%
COCC1CN(S(C)(=O)=O)Cc2ncn(CC3CC3)c21 (configuration not stated),-4.92%,13.5%,-0.0233%,-3.08%,-5.38%,0.248%,14.2%,27.2%,4.3%,8.64%,-3.62%
Cc1ccc(CNCC2CCc3nnc(C(C)C)n3C2)s1 (configuration not stated),-1.99%,-1.39%,-8.87%,-3.91%,-1.46%,-3.97%,4.56%,-6.98%,1.05%,0%,-1.15%
COc1ccc(COCC(O)CNC(=O)c2cccnc2)cc1 (configuration not stated),-2.83%,3.8%,0.844%,-5.42%,-7.08%,-5.38%,8.75%,2.64%,1.04%,0%,-14.1%
Cc1cc(CN(C)C(=O)NC2CCCN(c3ncccn3)C2)no1 (configuration not stated),-1.33%,5.26%,1.46%,4.34%,3.01%,-1.92%,2.34%,-2.99%,9.31%,21.9%,-10.3%
COc1ccc(OCCc2sc(C3(O)CCCNCC3)nc2C)cc1 (configuration not stated),-5.55%,6.76%,2.86%,1.72%,0.198%,-6.73%,13.6%,21%,-3.23%,9.09%,-24.4%
